Results filed as inconclusive are left out. Calls of active or inactive are those of the source. Unless noted, the call rests on the fitted dose curve; in most records, active means well fitted curve in either direction with a large enough effect (not every such curve was filed as active); inconclusive means small, poorly fitted or top-dose-only effect, or another doubt; inactive means flat fitted curve, though single readings scatter.
Tests used:
[1] = molecular target: Lysosomal acid glucosylceramidase (Homo sapiens) (UniProt P04062); experiment: Glucocerebrosidase-p2 (AID 348; in the data active means potency below about 10 µM; further: potency means the concentration at half of the fitted maximal effect); conditions: purified GBA, blue fluorogenic substrate, 40 min
Outline: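 Normal human glucocerebrosidase (0.2 nM) with blue fluorogenic substrate (80 uM final) in citrate/phosphate pH 5.9 with 10mM sodium taurocholate, 0.01% tween-20; 40 min RT, NaOH/glycine stop; fluorescence Ex 365/Em 440; AC50 from a titration from 0.6 nM upwards.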

[2] = AP1 Signaling Pathway (AID 357); conditions: ME-180 AP-1-bla reporter, EGF-induced, beta-lactamase ratio, 5 h; at 7.69 µM (top of the series) unless noted;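 further: ME-180 reporter cells stimulated with EGF at its EC50 level; on the % scale 0 is the no-effect control and ±100 the full control effect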
Outline: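 Beta-lactamase reporter under AP-1 response element, ME-180 background. Stimulus: EC50 EGF. Compound exposure 5 h, 37 °C. Detection: CCF4, 2.5 h RT, 460/530 nm. Values: AC50 from titration.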

[3] = Stat Signaling Pathway (AID 446); conditions: ME-180 (cervical carcinoma) SIE beta-lactamase reporter, IL-6 stimulated, 5 h; at 7.69 µM (top of the series) unless noted;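 further: ME-180 cervical cancer cells given 40 pM IL-6 alongside compound; SIE-controlled beta-lactamase reporter measured as 460/530 nm FRET emission ratio; on the % scale 0 is the no-effect control and ±100 the full control effect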
Outline: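 Emission at 460 and 530 nm (excitation 405 nm) reports SIE-controlled beta-lactamase in ME-180 cells. Cells received compound with 40 pM IL-6 for 5 hrs at 37 C; data scaled between 300 pM IL-6 and 125 nM JAK-inhibitor controls.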

[4] = molecular target: Glucocorticoid receptor (Homo sapiens) (UniProt P04150); experiment: GR-EFC Redistribution (AID 451; calls by dose curve; further: potency means the concentration at half of the fitted maximal effect); conditions: CHO-K1 GR-EFC translocation, beta-gal luminescence, 2 h
Outline: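 CHO-K1 cells expressing nuclear EA and GR-ED fragments of b-gal; compounds titrated up to 46 uM final, 2 h at 37 C. GR nuclear translocation read as complemented b-gal luminescence after 1 h RT detection.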

[5] = molecular target: Mitogen-activated protein kinase 10 (Mus musculus) (UniProt Q61831); experiment: JNK3 AlphaScreen Assay (AID 530); conditions: JNK3 lysate, c-Jun phosphorylation; series mostly up to 57.1 µM;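 further: kinase came from lysate of stimulated human HepG2 cells; signal reports phosphorylation of biotinylated GST-cJun 1-79 at Ser73 with 10 µM ATP; on the % scale 0 is the no-effect control and ±100 the full control effect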
Outline: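 Activity was read by AlphaScreen after JNK3-containing HepG2 lysate (cytokine pre-activated) phosphorylated biotinylated GST-cJun with 10 uM ATP at room temperature. Phospho-Ser73 cJun antibody with Protein-A acceptor beads provided detection.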

[6] = molecular target: 3',5'-cyclic-AMP phosphodiesterase 4B (Homo sapiens) (UniProt Q07343); experiment: qHTS Assay for Inhibitors of PDE-IV (AID 607; active means well fitted activation curve with a large enough effect in the main read-out, with a control signal flat, not every such curve was filed as active; further: % of control where 0% means no effect); conditions: HEK293 ACTOne CNG channel cells, membrane potential fluorescence; series mostly up to 22.9 µM
Outline: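 The readout is membrane depolarisation from a cAMP-sensing CNG channel, detected with a potential dye at ex 535/em 590. Cells were HEK293-derived (endogenous PDE-IV) at 1000 cells/well, titrated up to 22.9 uM final.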

[7] = molecular target: Cytochrome P450 2C9 (Homo sapiens) (UniProt P11712); experiment: qHTS Assay for Inhibitors and Substrates of Cytochrome P450 2C9 (AID 883; active means well fitted curve in the direction sought with a large enough effect; an effect the other way counts as inactive or inconclusive; further: on the % scale 0 is the no-effect control and ±100 the full control effect; nearly all actives have a fitted effect of over 60% in size); conditions: recombinant CYP2C9, luciferin-H luminescence, 60 min; series mostly up to 57.1 µM
Outline: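 Signal: luciferase luminescence reporting luciferin produced by CYP2C9. Conditions: 10nM enzyme, Luciferin-H 100uM at KM, 25mM KPO4, 37C, 60 min NADPH-driven reaction. Reference: 57uM sulphaphenazole as 100% inhibition.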

[8] = molecular target: Cytochrome P450 3A4 (Homo sapiens) (UniProt P08684); experiment: qHTS Assay for Activators of Cytochrome P450 3A4 (AID 885; active means well fitted curve in the direction sought with a large enough effect; an effect the other way counts as inactive or inconclusive; further: nearly all actives have a fitted effect of over 65% in size); conditions: recombinant CYP3A4, Luciferin-PPXE luminescence, 60 min; series mostly up to 57.1 µM
Outline: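 Activators are scored by enhanced luminescence from CYP3A4 conversion of luciferin-PPXE (25uM, equal to KM) to luciferin, after 60 min at RT with an NADPH-regenerating system.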

[9] = qHTS Assay for Lipid Storage Modulators (AID 1519; calls by dose curve); conditions: Drosophila S3 cells, BODIPY lipid droplet/cell ratio, laser cytometry, cells loaded with oleic acid; for activity change, negative = inhibition: at 57.5 µM (top of the series)
Outline: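 Cells seeded at 5,000 per well were treated with compounds over a concentration series and loaded with oleic acid (400 uM, as added). Lipid droplet fluorescence (488 nm excitation, 500-530 nm channel) was read by laser-scanning cytometry and normalized to 20 uM Triacsin C.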

[10] = Primary qHTS for small molecule stabilizers of the endoplasmic reticulum resident proteome: Secreted ER Calcium Modulated Protein (SERCaMP) assay (AID 1508630; active means well fitted curve in the direction sought with a large enough effect; an effect the other way counts as inactive or inconclusive; further: on the % scale 0 is the no-effect control and ±100 the full control effect); conditions: SH-SY5Y GLuc-SERCaMP (Gaussia luciferase released on ER calcium loss) secretion, thapsigargin, luminescence; series mostly up to 38.4 µM
Outline: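 The SH-SY5Y reporter protocol was run at 3 concentrations up to 38.3 uM (primary) or 11 concentrations (follow-up): 16 h compound, 100 nM thapsigargin for 4 h, then extracellular luciferase luminescence.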

[11] = molecular target: Cytochrome P450 2C19 (Homo sapiens) (UniProt P33261); experiment: qHTS Assay for Inhibitors and Substrates of Cytochrome P450 2C19 (AID 899; active means well fitted curve in the direction sought with a large enough effect; an effect the other way counts as inactive or inconclusive; further: potency means the concentration at half of the fitted maximal effect; nearly all actives have a fitted effect of over 60% in size); conditions: recombinant CYP2C19, luciferin-H EGE luminescence; series mostly up to 57.1 µM
Outline: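 Signal comes from luciferase acting on luciferin released by CYP2C19-mediated hydroxylation of Luciferin-H EGE, 10uM (KM). Assay mix: 5nM enzyme, 50mM KPO4; 60 min at 37C with NADPH regeneration. Data normalized against 57uM ketoconazole.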

[12] = molecular target: Cytochrome P450 1A2 (Homo sapiens) (UniProt P05177); experiment: p450-cyp1a2 (AID 410; calls by dose curve; further: potency means the concentration at half of the fitted maximal effect); conditions: recombinant CYP1A2, luciferin-ME demethylation, luminescence; series mostly up to 57 µM
Outline: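 O-Demethylation of luciferin 6' methyl ether by human CYP1A2 is monitored as luciferase luminescence. Substrate sits at Km (100uM); enzyme is 20nM. Values are scaled to 57 uM furafylline as maximal inhibition.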

[13] = NFAT Signaling Pathway (AID 444); conditions: Jurkat NFAT-bla M1, carbachol, beta-lactamase ratio, 5 h; at 7.69 µM (top of the series) unless noted
Outline: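 Jurkat cells with NFAT-driven β-lactamase reporter and co-expressed M1 receptor, stimulated with carbachol (final 1 uM, ~EC50), compound titration, 5 h at 37 °C. CCF4 loaded 1 h at RT; 460/530 nm ratio gave %activity and AC50.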

[14] = molecular target: Glucocorticoid receptor (Homo sapiens) (UniProt P04150); experiment: GR-GFP Redistribution (AID 450;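 active means compounds whose dose series gives a full or clear partial fitted curve of increased nuclear translocation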; further: potency means the concentration at half of the fitted maximal effect); conditions: U2OS GR-GFP nuclear translocation, laser cytometry, 2 h
[15] = Confirmation and Secondary Assay for Modulators of Hemoglobin Beta Chain Splicing at IVS2 654 locus (AID 910; active means well fitted curve in the direction sought with a large enough effect; an effect the other way counts as inactive or inconclusive;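 further: HeLa cells stably carrying EGFP split by mutant beta-globin IVS2-654 intron; % of control where 0% means no effect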); conditions: HeLa EGFP-654 splicing reporter, GFP fluorescence, 48 h; series mostly up to 38.3 µM
Outline: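 HeLa cells stably expressing EGFP interrupted by β-globin IVS2-654 intron, seeded overnight in Opti-MEM/2% FCS, then treated 2 days at 37 °C. Restored splicing read as total peak GFP intensity per well by laser scanning cytometry (488 nm excitation, 500–520 nm emission); 500 nM antisense PNA as control.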

[16] = molecular target: Ubiquitin carboxyl-terminal hydrolase 1 (Homo sapiens) (UniProt O94782); experiment: Inhibitors of USP1/UAF1: Pilot qHTS (AID 504865; active means well fitted curve in the direction sought with a large enough effect; an effect the other way counts as inactive or inconclusive;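 further: rhodamine fluorescence freed from ubiquitin-rhodamine substrate followed over time; top concentration of the series differs between compounds; on the % scale 0 is the no-effect control and ±100 the full control effect; nearly all actives have a fitted effect of over 35% in size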); conditions: purified USP1/UAF1, Ub-rhodamine cleavage fluorescence; series mostly up to 54.9 µM
Outline: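 In 50mM HEPES pH 7.8 containing 0.5mM EDTA, 1mM TCEP, 0.1 mg/ml BSA and 0.01% Tween-20, 1nM USP1/UAF1 is exposed to compound for 15 min, then Ub-Rho (150nM final) is added and fluorescence is read over time.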

[17] = measured here: cell count channel max response
[18] = measured here: lipid channel max response

Chain of Cytochrome P450 3A4 (Homo sapiens) (P08684 whole entry, looked up): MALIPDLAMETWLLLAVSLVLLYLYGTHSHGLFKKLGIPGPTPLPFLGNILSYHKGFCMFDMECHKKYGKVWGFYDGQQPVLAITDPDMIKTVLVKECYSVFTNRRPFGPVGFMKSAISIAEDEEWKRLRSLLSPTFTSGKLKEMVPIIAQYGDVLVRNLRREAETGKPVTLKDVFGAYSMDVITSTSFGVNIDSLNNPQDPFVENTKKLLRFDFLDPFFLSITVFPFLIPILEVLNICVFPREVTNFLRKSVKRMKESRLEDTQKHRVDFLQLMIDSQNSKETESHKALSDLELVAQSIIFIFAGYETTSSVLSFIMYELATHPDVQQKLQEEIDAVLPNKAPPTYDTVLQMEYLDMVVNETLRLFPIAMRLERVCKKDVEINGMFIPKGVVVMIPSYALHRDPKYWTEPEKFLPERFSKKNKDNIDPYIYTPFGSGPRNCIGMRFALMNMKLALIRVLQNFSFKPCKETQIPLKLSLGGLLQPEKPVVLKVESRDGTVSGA
Chain of Glucocorticoid receptor (Homo sapiens) (P04150 whole entry, looked up, the tested form may be a part): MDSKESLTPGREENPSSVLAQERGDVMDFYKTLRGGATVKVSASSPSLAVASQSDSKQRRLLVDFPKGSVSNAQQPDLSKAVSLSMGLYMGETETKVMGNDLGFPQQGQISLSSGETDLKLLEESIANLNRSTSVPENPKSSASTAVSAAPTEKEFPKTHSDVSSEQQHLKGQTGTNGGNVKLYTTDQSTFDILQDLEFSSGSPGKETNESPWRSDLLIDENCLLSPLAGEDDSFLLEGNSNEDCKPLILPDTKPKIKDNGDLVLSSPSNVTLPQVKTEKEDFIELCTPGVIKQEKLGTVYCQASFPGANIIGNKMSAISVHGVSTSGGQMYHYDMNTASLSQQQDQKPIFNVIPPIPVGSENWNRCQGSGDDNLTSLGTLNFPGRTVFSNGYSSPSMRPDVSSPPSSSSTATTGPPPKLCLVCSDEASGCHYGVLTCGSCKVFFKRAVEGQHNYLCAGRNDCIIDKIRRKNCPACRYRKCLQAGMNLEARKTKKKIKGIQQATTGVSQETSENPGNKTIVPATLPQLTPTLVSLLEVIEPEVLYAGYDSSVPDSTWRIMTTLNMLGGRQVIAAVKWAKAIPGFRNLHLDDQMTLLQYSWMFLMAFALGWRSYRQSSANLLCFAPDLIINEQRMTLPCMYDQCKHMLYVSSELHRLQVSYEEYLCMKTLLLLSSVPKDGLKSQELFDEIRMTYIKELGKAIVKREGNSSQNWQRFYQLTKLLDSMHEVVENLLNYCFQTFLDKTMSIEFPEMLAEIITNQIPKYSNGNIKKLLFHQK
Chain of 3',5'-cyclic-AMP phosphodiesterase 4B (Homo sapiens) (Q07343 whole entry, looked up): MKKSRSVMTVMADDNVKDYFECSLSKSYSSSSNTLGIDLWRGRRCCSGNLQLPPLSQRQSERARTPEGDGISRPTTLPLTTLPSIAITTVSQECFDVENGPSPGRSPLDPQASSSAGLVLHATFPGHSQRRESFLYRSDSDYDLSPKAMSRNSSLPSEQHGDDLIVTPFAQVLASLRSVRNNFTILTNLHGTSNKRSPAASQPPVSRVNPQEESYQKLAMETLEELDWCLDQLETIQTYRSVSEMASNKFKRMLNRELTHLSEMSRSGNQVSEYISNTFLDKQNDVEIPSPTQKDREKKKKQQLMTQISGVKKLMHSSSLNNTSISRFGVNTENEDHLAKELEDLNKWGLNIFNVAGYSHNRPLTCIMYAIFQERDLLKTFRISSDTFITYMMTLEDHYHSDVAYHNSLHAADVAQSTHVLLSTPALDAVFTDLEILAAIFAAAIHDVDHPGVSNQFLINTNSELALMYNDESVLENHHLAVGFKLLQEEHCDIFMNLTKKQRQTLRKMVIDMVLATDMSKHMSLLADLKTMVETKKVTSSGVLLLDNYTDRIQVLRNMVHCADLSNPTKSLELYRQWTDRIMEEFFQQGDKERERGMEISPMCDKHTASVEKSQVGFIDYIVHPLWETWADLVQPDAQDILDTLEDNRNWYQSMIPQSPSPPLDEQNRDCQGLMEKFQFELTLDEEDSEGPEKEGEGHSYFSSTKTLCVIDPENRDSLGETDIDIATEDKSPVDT
Chain of Lysosomal acid glucosylceramidase (Homo sapiens) (P04062 whole entry, looked up): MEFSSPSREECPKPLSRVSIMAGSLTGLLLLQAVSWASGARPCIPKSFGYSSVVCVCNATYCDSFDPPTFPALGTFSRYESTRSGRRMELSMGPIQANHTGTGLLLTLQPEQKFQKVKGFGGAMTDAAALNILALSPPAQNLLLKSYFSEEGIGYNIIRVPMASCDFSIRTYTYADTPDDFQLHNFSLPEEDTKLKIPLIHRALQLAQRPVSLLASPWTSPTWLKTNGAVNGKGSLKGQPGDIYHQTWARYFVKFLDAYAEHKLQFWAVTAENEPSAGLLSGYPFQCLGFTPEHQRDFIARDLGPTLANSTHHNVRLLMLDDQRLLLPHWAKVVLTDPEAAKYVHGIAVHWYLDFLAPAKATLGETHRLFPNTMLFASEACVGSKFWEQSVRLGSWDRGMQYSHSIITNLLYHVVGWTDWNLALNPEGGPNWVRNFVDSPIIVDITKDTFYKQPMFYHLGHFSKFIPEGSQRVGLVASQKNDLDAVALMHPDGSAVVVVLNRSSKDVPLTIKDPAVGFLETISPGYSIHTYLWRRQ
Chain of Cytochrome P450 2C9 (Homo sapiens) (P11712 whole entry, looked up): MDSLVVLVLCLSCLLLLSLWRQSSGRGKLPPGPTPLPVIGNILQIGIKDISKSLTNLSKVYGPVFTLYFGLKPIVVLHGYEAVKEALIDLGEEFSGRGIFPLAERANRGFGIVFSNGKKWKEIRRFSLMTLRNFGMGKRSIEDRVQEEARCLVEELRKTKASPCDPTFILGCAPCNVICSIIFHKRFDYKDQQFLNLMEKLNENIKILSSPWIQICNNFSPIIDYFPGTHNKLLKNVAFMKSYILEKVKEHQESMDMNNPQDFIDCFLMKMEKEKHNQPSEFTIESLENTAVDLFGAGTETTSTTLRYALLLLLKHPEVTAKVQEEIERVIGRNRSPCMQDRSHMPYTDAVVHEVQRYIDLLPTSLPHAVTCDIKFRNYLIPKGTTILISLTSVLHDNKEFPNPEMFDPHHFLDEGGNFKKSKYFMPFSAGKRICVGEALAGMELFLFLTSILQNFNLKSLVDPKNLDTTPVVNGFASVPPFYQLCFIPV
Chain of Cytochrome P450 2C19 (Homo sapiens) (P33261 whole entry, looked up): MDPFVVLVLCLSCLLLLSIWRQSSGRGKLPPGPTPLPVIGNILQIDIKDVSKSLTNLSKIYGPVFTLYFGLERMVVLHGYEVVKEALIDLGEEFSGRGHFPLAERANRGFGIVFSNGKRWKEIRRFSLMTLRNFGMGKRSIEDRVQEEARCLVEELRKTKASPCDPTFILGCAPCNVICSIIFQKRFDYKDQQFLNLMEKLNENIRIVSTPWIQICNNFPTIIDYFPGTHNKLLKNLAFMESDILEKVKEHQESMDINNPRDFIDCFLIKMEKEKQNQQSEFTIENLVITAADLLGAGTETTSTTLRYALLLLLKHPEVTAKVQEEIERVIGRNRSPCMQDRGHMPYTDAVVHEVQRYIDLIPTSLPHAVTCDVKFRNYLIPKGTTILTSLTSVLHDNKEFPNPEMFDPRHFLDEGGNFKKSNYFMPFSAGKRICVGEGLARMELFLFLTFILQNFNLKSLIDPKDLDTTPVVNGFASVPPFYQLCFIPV
Chain of Cytochrome P450 1A2 (Homo sapiens) (P05177 whole entry, looked up): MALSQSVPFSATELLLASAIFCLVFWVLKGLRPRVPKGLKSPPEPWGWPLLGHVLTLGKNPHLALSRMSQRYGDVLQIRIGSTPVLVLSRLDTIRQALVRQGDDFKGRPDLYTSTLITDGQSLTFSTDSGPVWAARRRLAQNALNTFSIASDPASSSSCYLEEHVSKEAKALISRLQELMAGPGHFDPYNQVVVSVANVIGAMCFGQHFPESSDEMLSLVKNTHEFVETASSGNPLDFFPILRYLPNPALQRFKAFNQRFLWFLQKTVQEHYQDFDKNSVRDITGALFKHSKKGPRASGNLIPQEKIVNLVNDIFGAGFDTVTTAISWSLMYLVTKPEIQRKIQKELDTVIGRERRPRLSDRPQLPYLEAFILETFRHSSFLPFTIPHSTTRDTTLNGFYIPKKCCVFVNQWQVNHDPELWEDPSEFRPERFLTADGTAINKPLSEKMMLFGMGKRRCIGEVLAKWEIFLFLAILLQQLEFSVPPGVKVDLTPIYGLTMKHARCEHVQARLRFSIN
Chain of Ubiquitin carboxyl-terminal hydrolase 1 (Homo sapiens) (O94782 whole entry, looked up): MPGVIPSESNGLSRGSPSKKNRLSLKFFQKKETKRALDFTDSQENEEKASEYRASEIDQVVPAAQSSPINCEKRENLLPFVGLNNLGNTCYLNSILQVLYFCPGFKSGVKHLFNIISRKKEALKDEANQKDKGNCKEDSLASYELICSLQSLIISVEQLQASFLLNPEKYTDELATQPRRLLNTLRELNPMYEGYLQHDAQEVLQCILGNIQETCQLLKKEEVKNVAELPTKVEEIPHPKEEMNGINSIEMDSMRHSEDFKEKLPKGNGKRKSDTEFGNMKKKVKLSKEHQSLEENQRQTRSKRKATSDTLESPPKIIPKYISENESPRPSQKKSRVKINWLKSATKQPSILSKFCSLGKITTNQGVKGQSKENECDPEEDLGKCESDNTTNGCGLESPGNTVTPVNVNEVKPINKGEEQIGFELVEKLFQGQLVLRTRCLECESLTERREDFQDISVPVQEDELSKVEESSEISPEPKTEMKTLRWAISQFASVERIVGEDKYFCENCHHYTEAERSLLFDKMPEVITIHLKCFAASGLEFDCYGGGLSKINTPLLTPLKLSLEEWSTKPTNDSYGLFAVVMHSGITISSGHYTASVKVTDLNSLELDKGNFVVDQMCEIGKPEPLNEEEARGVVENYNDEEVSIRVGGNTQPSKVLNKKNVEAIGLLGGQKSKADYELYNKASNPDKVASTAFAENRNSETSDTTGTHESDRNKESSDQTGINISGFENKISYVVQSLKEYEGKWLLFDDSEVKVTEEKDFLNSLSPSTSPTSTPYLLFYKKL

Row | Structure (SMILES) | Potency [1] | activity change, negative = inhibition [2] | activity, negative = inhibition [3] | Potency [4] | Potency [5] | Potency [6] | Potency [7] | Potency [8] | activity change, negative = inhibition [9] | max response [9, 17] | max response [9, 18] | outcome [10] | Potency [11] | Potency [12] | activity change, negative = inhibition [13] | Potency [14] | Potency [15] | Potency [16]
1 | O=S(=O)(c1ccccc1)N1CCC2(CC1)CN(c1ccncc1)C2 | > 11.4 µM (inactive) | 0.671% (inactive) | 0.614% (inactive) | > 46 µM (inactive) | inactive | inactive | inactive | inactive | 2% (inactive) | 0.397% | -0.685% | inactive |  |  |  |  |  | 
2 | COC(=O)N1CCC2(CCCN(c3ccccn3)C2)CC1 | > 11.4 µM (inactive) | -5.95% (inactive) | -6.11% (inactive) | > 46 µM (inactive) | inactive | inactive |  |  | 1.3% (inactive) | 13.5% | 15.8% | inactive | 3.16 µM (active) |  |  |  |  | 
3 | O=C(c1ccncc1)N1CCC2(CC1)CN(c1ccncc1)C2 | > 11.4 µM (inactive) | 6.26% (inactive) | 1.34% (inactive) | > 46 µM (inactive) | inactive | inactive |  |  | 1.59% (inactive) | -20.1% | -17.6% | inactive |  |  |  |  |  | 
4 | O=C(c1ccncc1)N1CCC2(CCCN(Cc3nccs3)C2)CC1 | > 11.4 µM (inactive) | -14.3% (inactive) | 7.31% (inactive) | > 46 µM (inactive) | inactive | inactive |  |  | 6% (inactive) | 2.79% | 11.6% | inactive |  |  |  |  |  | 
5 | COc1ccccc1CN1CCCC2(CCN(C(=O)c3cc(C(F)(F)F)cc(C(F)(F)F)c3)CC2)C1 | > 11.4 µM (inactive) | 16.7% (inactive) |  | > 46 µM (inactive) | inactive | inactive |  |  | 3.12% (inactive) | -3.38% | 1.79% | inactive |  |  |  |  |  | 
6 | CN(C)C(=O)c1ccc(-c2nc(NCc3ccccc3)c3ccccc3n2)cc1 | > 11.4 µM (inactive) |  | -21.7% (inactive) | > 46 µM (inactive) | inactive |  |  | inactive | 10.9% (inactive) | 6.91% | 16.5% | inactive |  | 15.8 µM (active) | 16% (inactive) | > 46 µM (inactive) | inactive | inactive
7 | CN1CCC2(CC1)CCN(C(=O)c1cccc(F)c1)CC2 | > 11.4 µM (inactive) | 2.25% (inactive) |  | > 46 µM (inactive) | inactive | inactive |  |  | -1.77% (inactive) | 3% | 2.59% | inactive |  |  |  |  |  | 
8 | COC(=O)N1CCC2(CCCN(C(=O)Nc3cccc(C#N)c3)C2)CC1 | > 11.4 µM (inactive) | -0.449% (inactive) |  | > 46 µM (inactive) | inactive | inactive |  | inactive | 4.6% (inactive) | 16% | 23.7% | inactive |  |  |  |  |  | 

— PubChem BioAssay (NCATS)
